# In PubChem BioAssay AID485317 (Broad Institute, 2010):
# Screen size: about 290,000 compounds; about 11,000 (3.8%) were called active.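 The calls were made as follows: active = mean replicate inhibition above about 79%, with every replicate also reaching it (limit read from the data); inconclusive = only one of the two criteria met; inactive = mean below limit and not every replicate reaching it.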 This excerpt belongs to a sample that is enriched for actives.
# Target: FAD-linked sulfhydryl oxidase ALR (Homo sapiens) (UniProt P55789)
# Sequence (P55789 whole entry, looked up): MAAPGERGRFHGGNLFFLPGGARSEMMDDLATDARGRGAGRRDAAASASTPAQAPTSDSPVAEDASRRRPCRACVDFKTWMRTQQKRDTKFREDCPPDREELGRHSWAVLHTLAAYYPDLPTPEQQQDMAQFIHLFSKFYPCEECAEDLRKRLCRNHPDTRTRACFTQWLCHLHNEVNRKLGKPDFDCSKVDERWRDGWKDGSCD
# Assay: ALR-catalysed DTT oxidation blockers – biochemical, H2O2 detection, HRP-luminol luminescence, single point, primary screen (AID 485317)
# Conditions: purified ALR, active compounds read high, concentration not given here
row,SMILES,inhibition
1,Cc1cc(Nc2ccc(Br)cc2)nc2ccccc12,-3.49% (inactive)
2,O=C(NCc1ccccc1)c1onc(CSc2ccncc2)c1C(=O)NCc1ccccc1,-5.05% (inactive)
3,Cn1c(CC(=O)Nc2ccccc2)nnc1SCC(=O)c1ccccc1,-3.26% (inactive)
4,CCn1c(SCC(=O)Nc2nccs2)nnc1-c1ccco1,-4.02% (inactive)
5,COc1ccc(S(=O)(=O)N(C)C[C@@H]2Oc3ccc(NC(=O)Nc4c(C)noc4C)cc3C(=O)N([C@H](C)CO)C[C@@H]2C)cc1,-1.21% (inactive)
6,O=C(CSc1nnc(-c2ccncc2)o1)Nc1cccc(Cl)c1,6.76% (inactive)
7,COc1ccc(OCC(=O)NNC(=O)C2CCC2)cc1,-2.8% (inactive)
8,COc1ccc(C2=NN(C(=O)CSc3nnnn3C)C(c3ccco3)C2)cc1 (stereo not drawn),3.36% (inactive)
9,CC(C)n1c(COc2ccccc2)nc2ccccc21,14.1% (inactive)
10,COc1ccc(CCNC(=S)N2CCN(S(=O)(=O)c3ccc(Cl)cc3)CC2)cc1,-0.053% (inactive)
11,Cn1c(-c2sc3cc(C(F)(F)F)cnc3c2-c2ccccc2)n[nH]c1=S,96.3% (active)
12,CC(C)c1ccc(NC(=O)NC2CCCCC2)cc1,-0.723% (inactive)
13,COc1cc(C(=S)N2CCOCC2)ccc1O,-6.46% (inactive)
14,CCc1nnc(NS(=O)(=O)c2ccc(NC(=S)NC(=O)c3cccs3)cc2)s1,63.2% (inactive)
15,CC1Sc2ccc(C(=O)NCc3ccccc3Cl)cc2NC1=O (stereo not drawn),-5.05% (inactive)
16,Cc1cc(NC(=O)CSc2nc(C(C)C)nc3sc4c(c23)CCC(C)C4)no1 (stereo not drawn),-10.2% (inactive)
17,CC(C#N)OC(=O)c1cccnc1SCC(=O)Nc1ccc2c(c1)OCO2 (stereo not drawn),-10.2% (inactive)
18,CC[C@@]12C(=O)N(c3ccccc3)C(=O)N1[C@H](c1ccc(Br)cc1)[C@@H]1C(=O)N(C(C)(C)C)C(=O)[C@@H]12,-9.54% (inactive)
19,O=C(N/N=C/c1ccc(O)c(O)c1)C1c2ccccc2Oc2ccccc21,99% (active)
20,O=C(Cn1nc(Cc2cccnc2)c2ccccc2c1=O)NCC1COc2ccccc2O1 (stereo not drawn),-6% (inactive)
21,CCOc1ncccc1C(=O)OCC(=O)c1c[nH]c2ccccc12,16.6% (inactive)
22,Cc1cccc(NC(=O)CSC(N)=O)c1C,98.7% (active)

row,SMILES,inhibition
1,Cc1cc(C)c(S(=O)(=O)N2CCCC2CNC(=O)c2ccc3c(c2)OCO3)c(C)c1 (stereo not drawn),0.666% (inactive)
2,CCn1c(CN2C(=O)CSc3ccccc32)n[nH]c1=S,91.7% (active)
3,COc1ccc(-c2c(C#Cc3ccsc3)c3cc(-c4ccc(CN5CCOCC5)cc4)ccc3n2C)cc1,-4.78% (inactive)
4,COC(=O)c1sc(-c2ccc(C(C)(C)C)cc2)cc1NC(=O)/C=C/C(=O)O,98.3% (active)
5,Nc1nnnn1CC(=O)N/N=C/c1ccc(-c2cccc(Cl)c2)o1,-10.4% (inactive)
6,CCOc1ccc(NC(=O)CN2CCN(CC(=O)Nc3ccc(OC)cc3)CC2)cc1,-10.2% (inactive)
7,COc1ccc(OC)c(S(=O)(=O)N2CCCC(C(=O)N3CCC(C(N)=O)CC3)C2)c1 (stereo not drawn),-3% (inactive)
8,Cc1ccc(-c2c3c(=O)n(C)c(=O)n(C)c3cn2-n2cnnc2)cc1,97.2% (active)
9,CC(C)C1N=C2c3ccccc3N=C(SCC(=O)c3ccc(O)c(O)c3)N2C1=O (stereo not drawn),99.7% (active)
10,CC(C)NC(=O)N1CCN(c2ccncc2S(=O)(=O)N2CCCCC2)CC1,-2.12% (inactive)
11,Cc1cc(Nc2ccccc2)n(CCC#N)n1,98.6% (active)
12,O=C(NCc1ccccc1)c1ccc(CNc2c(N3CCCC3)c(=O)c2=O)cc1,-1.76% (inactive)
13,Cc1c(C(C)CCCO)oc(=O)c2c1Oc1c(C)c(C(C)C[C@@H](C)O)oc(=O)c1C2 (stereo partly drawn),-3.12% (inactive)
14,CCOc1cc(/C=C2\SC(N3CCCCC3)=NC2=O)ccc1O,85.2% (active)
15,COc1ccccc1-c1sc2ccccc2c1C#CC1(O)CCCCC1,-3.52% (inactive)
16,CC12CCC(=O)N1C(C(=O)NCCN1C(=O)S/C(=C\c3ccccc3F)C1=O)CS2 (stereo not drawn),-5.02% (inactive)
17,O=C(CN1C(=O)C2C3CCC(C3)C2C1=O)Oc1ccc2ccccc2c1 (stereo not drawn),-1.46% (inactive)
18,CCCC[C@@H]1CN=C(N)N1CCc1cccc(F)c1,-12.6% (inactive)
19,Cn1c(CC2Sc3ccccc3NC2=O)nnc1SCC(=O)c1ccc(Cl)cc1 (stereo not drawn),92.8% (active)
20,CCOc1ccc(C(=O)CCC(=O)Nc2ccncc2)cc1,2.23% (inactive)
21,Cc1ccc(S(=O)(=O)N2CCN(C(=O)c3ccccc3-c3nc4ccccc4s3)CC2)c(C)c1,-15.3% (inactive)
22,Oc1ccccc1N1CCN(C(=S)NCc2ccccc2)CC1,96.4% (active)

row,SMILES,inhibition
1,O=S(=O)(c1ccc(F)cc1)N1CCN=C1SCc1cccc(F)c1,-6.25% (inactive)
2,O=C(CSc1nc2ccccc2c(=O)n1-c1ccccc1F)N1CCOCC1,-2.73% (inactive)
3,COc1ccc(NC(=O)CSc2nc(SC)ns2)c(OC)c1,84.5% (active)
4,COc1cc(/C=N/NC(=O)Cc2ccccc2)cc(OC)c1OC,-4.39% (inactive)
5,CN(C(=O)Cn1nnc(-c2ccc(F)cc2)n1)C1CCS(=O)(=O)C1 (stereo not drawn),-4.28% (inactive)
6,CCOC(=O)N1CCN(C(=O)c2ccccc2SCC(=O)NCC2CCCCC2)CC1,-0.603% (inactive)
7,Nc1nc(SCC(=O)Nc2ccc(Cl)c([N+](=O)[O-])c2)n[nH]1,-3.76% (inactive)
8,COc1ccc(C)cc1NC(=O)Nc1ccccc1SC,-2.74% (inactive)
9,O=C(Nc1ccc(C(F)(F)F)cc1)c1cccc(-n2cnnn2)c1,-5.63% (inactive)
10,COc1cc2ccccc2cc1C(=O)Nc1ccc(N2CCOCC2)cc1,-0.59% (inactive)
11,CC(=O)c1nn(-c2ccc(C)cc2)cc1C(=O)c1cccc(Br)c1,-13.6% (inactive)
12,CCN(CC(=O)Nc1cccc(S(=O)(=O)N2CCCCC2)c1)Cc1ccccc1,-23.2% (inactive)
13,COCCn1c(SCC(=O)N2CCCCCC2)nc2c(c1=O)SCC2,-0.691% (inactive)
14,COc1cc(Cl)c(C)cc1NC(=O)CSc1nnc(CN2CCCC2)o1,-7.65% (inactive)
15,Cc1onc(C(=O)NN)c1-c1csc(COc2ccccc2)n1,-2.47% (inactive)
16,CN(C)c1ccc(NC(=O)CN2C3CCCC2CC(NC(=O)c2ccccc2)C3)cc1 (stereo not drawn),99.7% (active)
17,Cn1c(SCC(=O)Nc2cccc(O)c2)nnc1-c1ccc(S(=O)(=O)N2CCOCC2)cc1,16.7% (inactive)
18,C=CC[C@@H](CC(=O)NCCO)C(=O)N[C@H](C)COC(=O)[C@@H](CC=C)CC(=O)OC(C)(C)C,4.16% (inactive)
19,C=CCNC(=S)NNc1ncnc2sc3c(c12)CC(C)(C)OC3,98.8% (active)
20,COc1ccc(NC(=O)COC(=O)c2n[nH]c3ccccc23)c(OC)c1,-2.04% (inactive)
21,COc1ccccc1N1CCN(C(=O)C2Cc3ccccc3CN2C(=O)c2ccco2)CC1 (stereo not drawn),19.8% (inactive)
22,CC(Sc1ncnc2c1cnn2-c1ccccc1)C(=O)Nc1ccc(N2CCOCC2)cc1 (stereo not drawn),-5.27% (inactive)

row,SMILES,inhibition
1,Nc1c(C(=O)Nc2ccc3c(c2)OCCO3)nnn1Cc1ccccc1,-23.5% (inactive)
2,Cc1ccc(NC(=O)CS(=O)CC(=O)N(c2ccccc2)C(C)C(=O)NC2CCCC2)cc1 (stereo not drawn),-4.87% (inactive)
3,O=C1N=C(N2CCCC2)S/C1=C\c1cccc(Br)c1,8.82% (inactive)
4,Cc1ccc(-c2cc(C(=O)N/N=C/C=C/c3ccccc3)n[nH]2)o1,-7.61% (inactive)
5,CN1C(=O)/C(=C\c2ccc(-c3ccccc3)o2)SC1=S,-6.32% (inactive)
6,Cc1ccc(OCC(=O)Nc2ccccc2C(=O)NC2CC2)cc1,-2.04% (inactive)
7,Cn1c(SCC(=O)N/N=C/c2ccc(O)c(O)c2)nc2ccccc21,98.9% (active)
8,Cc1ccc(Nc2ncnc3c2cnn3C)c(C)c1,-4.69% (inactive)
9,CC(C)(C)OC(=O)C[C@@H]1C/C=C\C[C@@H](CC(=O)N(CCO)Cc2ccccc2)C(=O)N[C@H](Cc2ccccc2)COC1=O,-5.13% (inactive)
10,CCCCn1c(-c2cccc(C)c2)nc2cc3[nH]c(=O)c(C(C)C)nc3cc21,-32.5% (inactive)
11,Cc1ccn(CCC(=O)N2c3ccccc3CC2C)n1 (stereo not drawn),-7.69% (inactive)
12,O=C1CC[C@H](O)CCN1[C@H](CSc1ccc(Br)cc1)Cc1ccccc1,11.4% (inactive)
13,COC(=O)c1ccc2c(=O)n(CCN3CCOCC3)c(SCC(=O)Nc3cccc(OC)c3)nc2c1,99.1% (active)
14,Cc1cc(C)cc(OCc2nnc(SCC(=O)Nc3ccccc3)o2)c1,5.24% (inactive)
15,O=C(Nc1cccc(S(=O)(=O)N2CCCC2)c1)c1cncc(Br)c1,-0.493% (inactive)
16,CCC1CCC/C1=N\NC(=O)c1ccc(Cl)cc1 (stereo not drawn),-14.7% (inactive)
17,N#CCC(=O)N/N=C/c1ccc(SCC(=O)Nc2ccccc2)o1,93.3% (active)
18,COc1ccc(Br)cc1/C=N/NC(=O)c1cccc(S(=O)(=O)N2CCOCC2)c1,-1.11% (inactive)
19,Oc1ccc(/C=N/N(Cc2ccccc2)c2ccccc2)cc1,99.2% (active)
20,COc1ccc(COC(=O)N/N=C(\C)CC(=O)Nc2ccc(Cl)cc2)cc1,-4.07% (inactive)
21,COc1ccc(S(=O)(=O)N2CCCCC2)cc1NC(=O)COc1ccccc1,-4.75% (inactive)
22,CCCn1c(=S)[nH]c2ccc(C(F)(F)F)cc21,96.9% (active)
